# SMN2 splice enh: increases expression of the SMN2 splice variant; HEK293 SMN2-luciferase splicing reporter, luminescence, 30-36 h; Potency, µM (series often up to 46.1 µM), without a hit: top-dose activity change, positive = activation, most hits filed as activators; actives 2.8% (n = 210,000); also: % of control where 0% means no effect; nearly all actives have a fitted effect of over 55% in size
#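 HEK293 cells carry an SMN2 minigene-luciferase reporter in which exon 7 inclusion puts luciferase in frame. Cells were seeded at 2000 cells/well, attached for 10-12 hours, then exposed to compounds for 30-36 hours at 37C before ONE-Glo luminescence.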
# Rab9 prom act: activates the Rab9 promoter. Potency, µM (titrated, usually from 9.22 µM), for the others: at the highest dose activation, negative = inhibition, actives largely listed as activators. actives 2.8% (n = 320,000). Huh7 Rab9 promoter-luciferase reporter, luminescence, 24 h. AID 485297; also: % of control where 0% means no effect; nearly all actives have a fitted effect of over 60% in size
#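 Steps: seed 1500 Huh7 Rab9-luc cells per well, rest 2 h at 37 °C; add compound in DMSO; incubate 24 h; add luciferase reagent, 10 min ambient; read luminescence.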
# ELG1 genotoxic: induces genotoxicity in HEK293T cells with luciferase-tagged ELG1; HEK293T ELG1-luciferase reporter, luminescence, 16 h; Potency, µM (titrated, usually from 46 µM), for the others: top-dose activity change, positive = activation, most hits filed as activators; actives 1.3% (n = 330,000); AID 504466; also: % of control where 0% means no effect; nearly all actives have a fitted effect of over 60% in size
#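 Luminescence read-out: rising ELG1-luciferase signal, reflecting elevated ELG1 protein under genetic stress, flags genotoxic compounds. Cells were treated for 16 hr at 37 °C before ONE-Glo detection.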
# FLuc modulator: firefly luciferase modulation, counter-screen for miR-21 project; purified FLuc, Km substrates, luminescence inhibition; Potency, µM (titrated, usually from 57.5 µM), inactives show at the highest dose activity change, negative = inhibition, most hits filed as inhibitors; actives 6.9% (n = 360,000); AID 588342;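 also: plate controls were vehicle for no effect and reference inhibitor for full effect; nearly all actives have a fitted effect of over 55% in size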
# Target sequence (P08659 whole entry, looked up): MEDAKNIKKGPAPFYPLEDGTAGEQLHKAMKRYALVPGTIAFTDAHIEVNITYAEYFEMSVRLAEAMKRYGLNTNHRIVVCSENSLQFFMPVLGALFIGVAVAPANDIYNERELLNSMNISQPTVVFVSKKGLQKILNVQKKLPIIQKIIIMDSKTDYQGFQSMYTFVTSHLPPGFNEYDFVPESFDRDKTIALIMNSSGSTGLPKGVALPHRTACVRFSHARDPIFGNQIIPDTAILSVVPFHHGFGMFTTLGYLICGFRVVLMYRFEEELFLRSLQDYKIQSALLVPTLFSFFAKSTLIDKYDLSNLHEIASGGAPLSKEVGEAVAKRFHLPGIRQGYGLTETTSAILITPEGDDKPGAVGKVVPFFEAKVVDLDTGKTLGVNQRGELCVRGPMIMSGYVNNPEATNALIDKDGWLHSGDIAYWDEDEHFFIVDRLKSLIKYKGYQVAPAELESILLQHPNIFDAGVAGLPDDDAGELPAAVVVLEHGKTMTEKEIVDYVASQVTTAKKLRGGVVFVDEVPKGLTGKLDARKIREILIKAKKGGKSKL
#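 Biochemical qHTS of compounds, final roughly 60 µM downward over six points, against 10 nM purified firefly luciferase using Km concentrations of substrates (10 uM D-luciferin, 10 uM ATP) in Tris acetate pH 7.5 buffer; luminescence output.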
# NPC1 prom act: NPC1 promoter activation. Huh7 NPC1 promoter luciferase reporter, 24 h. Potency, µM (highest dose often 9.22 µM), for the others: top-dose activation, usual class: activators. actives 2.4% (n = 320,000). AID 485313; also: % of control where 0% means no effect; nearly all actives have a fitted effect of over 60% in size
#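 Luminescence read-out of NPC1 promoter-driven luciferase in stably transfected Huh7 cells; compounds delivered in DMSO and left 24 h at 37C, 5% CO2, qHTS titration format.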
# ELG1 repair inh: ELG1-dependent DNA repair inhibition; actives 2.3% (n = 330,000); HEK293T ELG1-luciferase reporter, luminescence, 16 h; DNA damage induced by 5-fluorouridine; Potency, µM (titrated, usually from 46.1 µM), for the others: top-dose activity change, negative = inhibition, usual class: inhibitors; AID 504467; also: % is scaled to controls: 0 for no effect and ±100 for the full control effect; nearly all actives have a fitted effect of over 55% in size
#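 Overnight (16 hr) co-exposure of 2,000 cells/well to 5-fluorouridine and compound at 37 °C preceded detection. Luciferase was quantified via ONE-Glo luminescence; loss of signal denotes inhibition.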
# Numbers without * were called inactive; u = inconclusive; x = no result given; [ ] = dose if it differs, or a comment. Hits are enriched below; roughly 9.4% of the tested compounds scored in any of these assays. Calls follow the shape of the dose curve; as a rule, active = well fitted curve in the direction sought with a large enough effect; inconclusive = small, poorly fitted or top-dose-only effect, or another doubt; inactive = no such curve, though single readings can be large; an effect the other way counts as inactive or inconclusive. Potency is read from the fitted curve at half-maximal effect.
SMILES,SMN2 splice enh,Rab9 prom act,ELG1 genotoxic,FLuc modulator,NPC1 prom act,ELG1 repair inh
COc1ccccc1N=c1scc(-c2ccc3c(c2)NC(=O)CO3)n1CC1CCCO1 (stereo not given),-53%,3%,0%,9%,0%,16µM*
COC(=O)c1ccc(NC(=O)CSc2cn(CC(=O)N3CCCCC3)c3ccccc23)cc1,x,x,x,-2%,x,x
Cn1c2c(c(=O)n(C)c1=O)C(c1ccccc1C(F)(F)F)CC(=O)N2 (stereo not given),-11%,x,x,-1%,x,x
Cc1cc(C)n2nc(CNC(=O)c3ccccc3Cl)nc2n1,-1%,x,x,2%,x,x
O=C(NCC1CC1)[C@H]1C[C@@H]1[C@H](NP(=O)(c1ccccc1)c1ccccc1)c1ccccc1,-6%,x,x,x,x,x
CCOc1ccc(N/C=C/C(=O)c2ccc(C)cc2)c([N+](=O)[O-])c1,u,u,u,1.3µM*,1.4µM*,u
Cc1ccc(Cl)cc1NC(=O)CN1C(=O)C(C)(C)c2cc(S(=O)(=O)N3CCCCC3)ccc21,x,x,x,-4%,x,x
CS(=O)(=O)Nc1ccc(C(=O)Nc2ccc3c(c2)OCCO3)cc1,u,u,u,19µM*,u,u
CCc1ccc(C(=O)Nc2cc3c(cc2Cl)OCCCO3)cc1,25µM*,1.6µM*,u,6µM*,1.8µM*,u
N#C/C(=C\c1ccc(O)cc1)C(=O)N1CCCC1,x,-1%,4%,-12%,-3%,u
NNC(=O)c1csc(COc2cc(Cl)cc(Cl)c2)n1,x,-3%,1%,4%,-6%,0%
COc1ccc(NC(=O)Cn2cnc3c(nc4n3CCCCC4)c2=O)c(OC)c1,x,x,x,-6%,x,x
C=CC(=O)OCCCC,4%,x,x,x,x,x
O=C(NC(=S)Nc1ccccc1Br)c1ccc2c(c1)OCO2,x,11%,u,9.5µM*,u,u
CC(C)c1ccc(/C=C/C2=NNC(=O)CC2)cc1,10µM*,u,u,5.4µM*,-18%,u
COc1cc(C(=O)ON=C2C3CC4CC(C3)CC2C4)cc(OC)c1OC,x,0%,-12%,1%,-2%,23µM*
CN(C)C(=O)c1cc(C(=O)c2ccc(F)cc2Cl)c[nH]1,x,25%,13%,u,u,u
Cc1ccc(-c2noc(CCCc3ccccc3)n2)cc1,5%,10%,14%,24µM*,29%,u
O=C(Nc1ncc([N+](=O)[O-])s1)c1ccc2c(c1)OCO2,x,1.3µM*,u,0.11µM*,3.2µM*,u
Fc1cccc(Cl)c1CSc1nnc(-c2ccncc2)o1,x,4.5µM*,u,15µM*,u,u
CN(C)CCCNS(=O)(=O)c1cc(Cl)ccc1Cl,11%,17%,18µM*,6%,-1%,0%
COC(=O)CNC(=O)C1(C)C=CCN1C(=O)c1ccccc1 (stereo not given),11µM*,u,u,15µM*,15%,u
Cc1nn(C(C)(C)C)c(OC(=O)c2c(F)cccc2F)c1Sc1ccccc1,8%,x,x,-5%,x,x
CC1=NN(c2ccccc2)C(=O)[C@@H]1N=Nc1ccc(S(N)(=O)=O)cc1,-8%[9.22 µM],x,x,x,x,x
COC(=O)c1ccc(NC(=O)c2cccc(NC(=O)c3ccco3)c2)cc1,x,8%,1%,-14%,-9%,-1%
CCOc1ccc(OCC)c(S(=O)(=O)NCCOC23CC4CC(CC(C4)C2)C3)c1,-51%,-12%,-3%,-2%,-4%,u
COc1cc(S(=O)(=O)N2CCOCC2)ccc1NC(=O)COC(=O)CC12CC3CC(CC(C3)C1)C2,-21%,1%,-3%,1%,1%,18µM*
Cn1c(C(=O)NCCc2c[nH]c3ccccc23)cc2sccc21,25%,u,15µM*,12µM*,u,u
CC(=O)N=C1SC2CS(=O)(=O)CC2N1c1ccc(-c2nc3ccc(C)cc3s2)cc1 (stereo not given),18µM*,0.89µM*,u,9.5µM*,2.8µM*,u
CCC(=O)N1CCN(c2ccc(NC(=O)c3ccc([N+](=O)[O-])o3)cc2)CC1,8%,4%,1%,0%,-6%,-16%
